Bioassay records: PubChem, Broad Institute
This excerpt belongs to a sample that is enriched for hits.
Tgondii IFNg: T. gondii growth inhibition under IFN-gamma | Toxoplasma gondii growth in IFN-gamma-treated host cells; active compounds read low | activity change, negative = inhibition, % (test concentration not listed) | 69,000 compounds, 3.8% hits | AID 1259416; in the data active means activity change below about -70%, passing the limit was not always enough;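 further: host cells are HeLa cells infected with Toxoplasma gondii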
Starred values were filed as active, the others as inactive; i = inactive; ! = a repeat was not active.

SMILES	Tgondii IFNg
COCC1CN(C(=O)c2ccc3c(c2)OCO3)Cc2ccnn2C1 (centres undefined)	-45
CN(CC(=O)Nc1ccc2nc(Cc3ccccc3)[nH]c2c1)C1CCS(=O)(=O)C1 (centres undefined)	-10
CCC(Oc1ccc2c(c1)CCCC2)C(=O)NCCc1cn[nH]c1 (centres undefined)	14
Cc1ccc(S(=O)(=O)Nc2ccc3c(c2)CCC(=O)N3C)cc1Cl	-39
CCN1CCC2(CN(CC(C)C)CC23CCN(S(=O)(=O)c2cccs2)CC3)C1=O (centres undefined)	-27
Cc1cc(C)cc(NC(=O)NCC(c2cccnc2)c2cn(C)c3ccccc23)c1 (centres undefined)	i
CN1CCC2(CC1)CC(NS(=O)(=O)C1CC1)c1ccccc1O2 (centres undefined)	-2
CCN(CC)CCOC(=O)c1ccc(N)cc1	12
COC1C=COC2(C)Oc3c(C)c(O)c4c(c3C2=O)C2(C=C(NC(=O)/C(C)=C\C=C/C(C)C(O)C(C)C(O)C(C)C(OC(C)=O)C1C)C4=O)OCC(=O)O2 (centres undefined)	14
C#C[C@]1(O)CCC2C3CCC4=CC(=O)CCC4C3C(=C)CC21CC (some centres undefined)	0
CC(=O)Nc1ccc(S(=O)(=O)N2CCC(O)(c3ccccn3)CC2)cc1	3
CC(=O)c1cc([N+](=O)[O-])c(Sc2ccc(F)cc2F)s1	-72*
CC(=O)Nc1ccc2c(c1)CCc1ccccc1-2	24
CC1(C(=O)NCc2ccc(F)cc2F)CCN(C(=O)c2ccccc2)CC1	30
CN(C)C1CCN(Cc2ccc(C(=O)Nc3ccc4c(cnn4C)c3)cc2)C1 (centres undefined)	79
O=C(Nc1cccc(-n2cccn2)c1)c1ccc(Cl)c(NCc2ccccn2)c1	46
CCC(C)NC(=O)c1cncc(N(C)S(=O)(=O)c2ccc(C)cc2)c1 (centres undefined)	26
CC(=O)c1ccc(-c2cccs2)s1	-31
O=C(CCSc1nc(-c2ccc3c(c2)OCO3)cc(C(F)(F)F)n1)N1CCCCC1	-76*
Cc1onc(-c2ccccc2)c1CNC(=O)c1ccccc1	29
CN(Cc1cc2n(n1)CCNC2)CC1CCN(c2ccccc2)C1 (centres undefined)	4
CC(C)Cn1c2c(ccc1=O)CC(NCc1nccs1)CC2 (centres undefined)	-6
CC(=O)c1ccc2c(c1)N(CCCN1CCC(CCO)CC1)c1ccccc1S2	-34
Cc1ccc(-c2coc(-c3ccc(NC(=O)Nc4ccccc4F)cc3)n2)c(C)c1	-27
Nc1nnc(CSCc2ccc(Cl)cc2Cl)s1	-35
SMILES	Tgondii IFNg
Cc1cccc(-c2nc(Cn3nnc(-c4nc(-c5cccc(Br)c5)no4)c3C)c(C)o2)c1	10
Fc1cccc(CN2CCN(Cc3ccc(-c4ccccc4)nc3)CC2)c1	0
Cc1cc(C)c2c(=O)n(Cc3nc(-c4ccccc4Cl)oc3C)c(=O)n(-c3ccccc3)c2n1	2
CCN1c2cc(C)ccc2-n2cccc2C12CCN(C(=O)Nc1ccc(C)c(F)c1)CC2	22
O=C(c1ccc(/C=C/c2n[nH]c3ccccc23)cc1)N1CCNCC1	-67
COc1ccc(-n2c(Cn3cccn3)n[nH]c2=O)cc1	-2
Cc1cc(C)cc(NC(=O)C(=O)NCCc2csc(-c3ccc(F)cc3)n2)c1	-93*
C[C@@H](Oc1ccc2[nH]nc(/C=C/c3cnn(CCO)c3)c2c1)c1c(Cl)cncc1Cl	-75*
C=CC#CC(C)(C)c1ccc(O)c(C)c1	-2
O=C(Nc1ccccc1)N1CCC2(CN(Cc3ccccc3)C2)C1	-4
Cc1ccc(OCc2nnc(NC(=O)NCc3cccnc3)s2)cc1	-11
Cc1ccc(NC(=O)CSc2nnc(-c3ccncc3)n2-c2ccccc2)cc1	-59
Cc1cccc(/C=N/Nc2cc(N3CCOCC3)nc(OCCc3ccccn3)n2)c1	-74*
CSc1sc(-c2nc(C)cs2)c(C)c1-c1ccn[nH]1	-86*
COc1ccc(S(=O)(=O)N(C)C[C@@H]2Oc3ccc(NC(=O)Nc4ccc(C(F)(F)F)cc4)cc3C(=O)N([C@H](C)CO)C[C@H]2C)cc1	-75*
CCCc1ccc(-c2nccn2Cc2cccnc2)o1	-6
COc1cccc(-c2nc3c(s2)CN(S(=O)(=O)c2c(C)cc(C)cc2C)CC3)c1	-98*
CC(C)N(C)CC1CCC2(CCN(C(=O)c3ccccc3)CC2)CO1 (centres undefined)	-20
Cc1cn([C@H]2O[C@@H](CO)[C@H](O)[C@@H]2F)c(=O)[nH]c1=O	18
CC[C@H](Cn1c(=O)oc2cccnc21)NC(=O)c1ccc(F)cc1F	45
CCN1C(=O)CCCC12CCCN(C(=O)CCc1ccccc1)C2 (centres undefined)	9
O=C(O)CN1CCC2(CCc3cc(-c4ccoc4)ccc32)CC1	2
CC[C@@H](C(=O)[C@@H](C)[C@@H](O)[C@H](C)[C@@H]1O[C@@H]([C@@H](CC)C(=O)O)CC[C@@H]1C)[C@H]1OC2(C=C[C@@H](O)[C@]3(CC[C@@](C)(C4CC[C@](O)(CC)[C@H](C)O4)O3)O2)[C@H](C)C[C@@H]1C (some centres undefined)	-84*
CN(Cc1nccs1)Cc1cn(-c2ccccc2)nc1-c1ccc2c(c1)OCO2	-45
COc1ccccc1C(=O)Nc1cccc(-n2cnnc2)c1	-8
SMILES	Tgondii IFNg
COc1cc(Nc2nc(-c3nnc(-c4cccc(Cl)c4)o3)nc3ccccc23)cc(OC)c1	208
Cc1ccc(S(=O)(=O)NCCc2csc(-c3ccc(Cl)cc3)n2)cc1	-65
COc1ccc(-c2noc(-c3ccc(NCc4ccncc4)nc3)n2)cc1	226
C[C@@H]1CN([C@@H](C)CO)C(=O)Cc2cc(NS(=O)(=O)c3ccc(Cl)cc3)ccc2O[C@H]1CN(C)C(=O)Nc1ccc(C(F)(F)F)cc1	-25
O=S(=O)(c1ccc(F)cc1F)n1nccc1-c1ccc(-c2ccc(F)cc2F)o1	-111*
CS(=O)(=O)CC(=O)NC1CCCCC1	40
Cc1cccnc1C(C)Nc1nc(CCN)nc2sc(C)c(C)c12 (centres undefined)	-26
FC(F)(F)c1ccnc(NCCNc2ncccc2C(F)(F)F)n1	49
Cc1noc(C)c1C(=O)Nc1ccc(Sc2ccccc2)nc1Sc1ccccc1	-89*
Cc1ccc(C2c3[nH]c4ccccc4c3CCN2C(=O)COc2ccccc2)cc1 (centres undefined)	-117*
O=C(c1cccnc1)N1CCc2c(CN3CCCC3)n[nH]c2C1	17
Cc1oc(-c2ccccc2)nc1Cc1noc(-c2ccncc2)n1	7
O=C1NC2(C=Cc3c(ccc4ccccc34)O2)Oc2ccccc21 (centres undefined)	-107*
CCN1C(=O)CCc2cc(NC(=O)c3ccc(F)c(Cl)c3)ccc21	-37
Cc1ccc(CN2CCCC3(CCN(C(=O)C4CC4)CC3)C2)cc1	177
CC1(C)NC(=O)N(CC(=O)Nc2ccc(N3CCCCC3)c(C(F)(F)F)c2)C1=O	-23
CC(C)(C#N)c1ccc(N2C(=O)OCc3cnc4ccc(-c5cnc6ccccc6c5)cc4c32)cc1	-85*
Cc1oc(-c2ccc(OC(C)C)cc2)nc1Cn1ccn2nc(-c3cccs3)cc2c1=O	-42
Cc1oc2c(c1C(=O)N1CCCC(N(C)CCN(C)C)C1)C(=O)CCC2 (centres undefined)	2
CN1CCN(c2ccc(F)cc2)CC1C(=O)O (centres undefined)	55
